p-CIP stab down: p/CIP-EGFP fusion destabilizers, primary screen, fluorescence, F442A cells. AID 1984, 2009. actives 0.01% (n = 290,000). decrease of EGFP signal, % at 10 µM. Q05BA5. 16 h;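 active = EGFP signal decrease of at least 30% at 10 µM or well 3 SD below plate mean, unless failing retest; inactive = the rest, including hits failing retest or dose response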
beta cell repl: inducers of MIN6 beta-cell proliferation, primary screen, ATP luminescence, uHTS; MIN6 cells proliferation, ATPlite luminescence, 48 h; cells starved in 0.2% serum; 100% = growth in 10% serum; proliferation, % at 10 µM; AID 2380, 2010; actives 0.29% (n = 330,000);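 active = compounds whose signal lies at least 3.5 SD above the mean of all wells on their plate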
HSV augment: enhancers of HSV replication in host cells, fold increase, host cell viability; AID 1956, 2009; HSV replication augmentation in cells; maximum fold increase; actives 0.005% (n = 220,000); in the data active = maximum fold increase above about 1.5; tested in PC3 cells
CR mimetic SO: reduction of superoxide in aged yeast, primary screen, HTS | S. cerevisiae aged cells, superoxide DHE fluorescence; stronger effect = lower value | actives 0.18% (n = 330,000) | superoxide response (% of plate mean), % at 10 µM;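 active = superoxide response under a set limit, about three screen SD below normal, cut at about 65% in these data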;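 also: yeast aged for seven days with compound at 30 °C before DHE staining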
V-ATPase pH: regulators of yeast V-ATPase proton pumping, primary screen, pHLuorin cytosolic pH fluorescence; S. cerevisiae; response, % at 10 µM; actives 0.37% (n = 350,000); in the data active = response mostly above about 7.3%, no sharp cut-off; inactive = mostly below about 5.4%; also: actives read high
H9c2 protect: cardioprotection against H2O2-induced cell death, primary screen, uHTS, H9c2 cells, ATPLite luminescence | H9c2 cardiomyocytes, H2O2 injury protection, 2 h | actives 0.63% (n = 360,000) | AID 588492, 2011 | protection from H2O2 cell death, % at 20 µM;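 active = compounds giving at least 50% protection of heart cells from peroxide-induced death in the single-dose screen, raw or plate-pattern-corrected value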
VATPase regulator: yeast V-ATPase proton pumping modulators, confirmation, S. cerevisiae, pH-sensitive GFP, second cherry-pick. S. cerevisiae pHLuorin cytosolic pH, V-ATPase proton transport. response, % at 10 µM. shares compounds with V-ATPase pH. AID 602197, 2012. actives 2% (n = 980); in the data active = response above about 24%
Hits are given with their value; n = inactive; x = no result shown; ! = not active in a repeat. In the library only some 1.4% were active in any assay of this set; here they are far more common.

SMILES | p-CIP stab down | beta cell repl | HSV augment | CR mimetic SO | V-ATPase pH | H9c2 protect | VATPase regulator
C=CCN(C(=O)CNS(=O)(=O)c1ccccc1)C(C(=O)NCCOC)c1ccncc1 (configuration not stated) | n | n | n | n | 22 | n | n
COc1cccc(/C=C/C(=O)Nc2cc(S(=O)(=O)N3CCOCC3)ccc2OC)c1 | x | n | x | x | 11.8 | n | n
CCC(=O)c1cn(CC(=O)NCc2cccnc2)c2ccccc12 | n | n | n | n | n | n | x
CN(C(=O)COC(=O)c1ccccc1NCCO)C1CCS(=O)(=O)C1 (configuration not stated) | x | n | x | n | n | n | x
Cc1nnc(SCc2nc3ccccc3s2)n1-c1ccccc1 | n | n | n | n | 8.3 | n | n
Cc1cc(C)nc(N/N=C2/CCCC/C2=C\c2ccccc2)n1 | n | n | n | n | n | n | x
CCC(NC(=O)c1ccc(C#CC2(O)CCCCC2)cc1)C(=O)O (configuration not stated) | n | n | n | n | 12 | n | n
CCOC(=O)C1C(C(=O)OC)=C(c2ccc(OC)cc2)c2ccccc2N1S(=O)(=O)C(F)(F)F (configuration not stated) | x | x | x | n | n | n | x
CCOC(=O)COc1ccc2c(C#N)c3ccccn3c2c1 | n | x | n | x | 9.6 | n | n
COc1ccc(NC(=O)CS(=O)c2cccc(C(F)(F)F)c2)cc1 (configuration not stated) | n | n | x | n | n | n | x
CC(=O)c1cccc(-c2ccnc3c2CC(C(=O)Nc2ccc(Cl)c(C(F)(F)F)c2)O3)c1 (configuration not stated) | x | x | x | x | x | n | x
COc1cccc(S(=O)(=O)N(C)C[C@@H]2OCc3cnnn3CCCC(=O)N([C@H](C)CO)C[C@@H]2C)c1 | x | x | x | x | 7.5 | n | n
Cc1c(C(=O)O)sc(=S)n1-c1ccc(Cl)cc1 | n | n | n | n | n | n | n
COc1ccc(-c2c(-c3ccc(OC)c(F)c3)c3ccccc3n2C)cc1 | x | n | x | n | 21.3 | n | n
COc1cccc(S(=O)(=O)N(C)C[C@H]2OCc3cnnn3CCCC(=O)N([C@@H](C)CO)C[C@@H]2C)c1 | x | x | x | x | n | n | x
Cc1onc(-c2ccccc2Cl)c1C(N)=O | n | n | n | n | n | n | x
COc1cccc2c1nc(C)c1cc(C)oc12 | n | n | n | n | 11 | n | n
CCc1nc(SCC(=O)Nc2nccs2)c2oc3ccccc3c2n1 | n | n | x | n | 10 | n | n
CCOC(=O)N=Nc1c(O)n(C)c2ccccc12 | n | n | n | n | n | n | n
O=C(/C=C/c1ccc(Cl)c([N+](=O)[O-])c1)Nc1cccc(NC(=O)c2ccco2)c1 | n | n | n | n | 8.8 | 88 | n
CC1(C(=O)NCc2ccc3c(c2)OCO3)CCN1C(=O)C1(c2ccc(Cl)cc2)CC1 (configuration not stated) | x | x | x | x | x | n | x
COCc1nc2ccccc2n1CCc1ccccc1 | n | n | x | n | n | n | x
COC(=O)c1[nH]c2c(c1C)C(=O)CC(c1cccc(OC)c1)C2 (configuration not stated) | n | n | x | n | 13 | n | n
COc1ccc(CN2CCN(C(=O)C3CCC(CNS(=O)(=O)c4ccccc4)CC3)CC2)c(OC)c1OC (configuration not stated) | n | n | n | n | n | n | x
O=C1c2ccccc2[C@@H]2C[C@@H](O)[C@H](Nc3cccc(Cl)n3)CCN12 | x | x | x | n | n | n | x
C[C@H](CO)N1C[C@H](C)[C@@H](CN(C)S(=O)(=O)c2ccc(C#N)cc2)OCc2cnnn2CCCC1=O | x | x | x | x | 4.1 | n | n
O=C(Nc1ccccc1)n1ccc(-c2ccc(-n3ccnc3)cc2)n1 | n | n | n | n | x | x | x
Cc1ccc(/C=C2\S/C(=N/S(=O)(=O)c3cccs3)NC2=O)cc1 | n | n | n | n | 21.5 | n | n
COc1ccccc1-c1cc(C(=O)NCCc2ccccc2)no1 | n | n | n | n | 13 | n | n
